Consider 50 molecules from PubChem BioAssay AID504842 (National Center for Advancing Translational Sciences (NCATS), 2011).

Structures are written as SMILES. Out of some 330,000 compounds screened, about 100 (0.03%) were called active. Another 1% or so got no clear call; they are omitted. The sample as a whole holds a higher share of actives than the screen did. Values without a mark were called inactive. Calls come from the whole dose curve; as a rule, active = well fitted inhibition curve with a large enough effect; inconclusive = small, poorly fitted or top-dose-only effect; inactive = flat fitted curve, though single readings scatter.
% is set by controls: 0 for no effect and ±100 for the full control effect; potency is the fitted concentration of half-maximal effect.

For the assay, the system named is Chaperonin Mm-Cpn (Methanococcus maripaludis). The assay is described as follows: Inhibitors of TCP-1 ring complex (TRiC) of Methanococcus maripaludis (MmCpn): qHTS.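 For Potency: enzyme at 25 nM with ATP substrate at 10 µM during the reaction.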 Note: nearly all actives have a fitted effect of over 80% in size. The following applies: purified Mm-Cpn ATPase, ADP Transcreener TR-FRET; series mostly up to 76.9 µM; activity, negative = inhibition: at the top concentration. The source says: The eukaryotic chaperonin TRiC (for TCP-1 ring complex) is an essential and conserved chaperone required for the folding and activation of 10-15% of the proteins encoded by the human genome. […] The TRiC complex consist of two stacked 7-9 membered rings, each containing a central cavity. Substrates are folded within the cavity in an ATP-dependent manner. TRiC is a complex of eight different, essential proteins. As each of the genes encoding the eight subunits is essential for cell viability and no protocol has been developed to over-express this enzyme to high levels. That is why several groups studying the TRiC chaperonin have turned to the archaeal homolog of TRiC, Methanococcus maripaludis (Mm-CPN), and have used this enzyme as a model system for the study of the type II chaperonin family. Small molecule inhibitors of the Mm-CPN enzyme would be extremely useful to study the mechanism of chaperonin activity. Importantly, TRiC and Mm-CPN both require ATP hydrolysis for function. Furthermore, the ATP binding sites are highly conserved among these type II chaperonins. This provides us with an easy, well tested and straightforward assay to identify inhibitors of chaperonin activity. The Mm-CPN assay was developed in 1536-well plate format using the HTRF Transcreener ADP assay kit (Cisbio, Bedford, MA). This assay applied the time resolved fluorescence resonance energy transfer (TR-FRET) principle. ATP in the presence of Mm-CPN is converted to ADP + Pi. An antibody labeled with Eu3+-Cryptate specific and bound to ADP labeled with […] (d2) competes with the unlabeled ADP generated by Mm-CPN. The resulting TR-FRET signal is inversely proportional to the concentration of ADP in the sample. In this assay a reduction in TR-FRET signal is observed with ATP turnover. NIH Chemical Genomics Center [NCGC] NIH Molecular Libraries Probe Centers Network [MLPCN] MLPCN Grant: DA030554-01A1 Assay Submitter (PI): Judith Frydman, Stanford University
Purified Mm-CPN was supplied by the laboratory of Dr. Judith Frydman. Protein samples were stored at -80C as single use aliquots. Protein was thawed in ambient temperature water bath and placed on ice once thawed. Buffer was prepared fresh day of screen. The buffer composition below was used to prepare the working solution of the Mm-CPN protein and ATP substrate. The buffer is comprised of 30 mM TRIS pH 7.4, 100mM KCl, 5mM MgCl2, and 1mM DTT. A final concentration of 25nM Mm-CPN and 10uM ATP per well were used in the screen. Instructions according to the manufacturer were followed for the ADP Transcreener kit. Used 1536 well Greiner white, medium binding (MB), solid bottom plates. Plates were read on the PerkinElmer EnVision plate reader using Excitation = 320 nm and Emission = […], 665 nm. Protocol- 1.Dispense 1.5ul per well of working [Mm-CPN] = 50nM (or 75 ng / well) 2.Spin plate at 1000 rpm for 30 seconds 3.23nl of compound transferred per well 4.Incubate at 37degC for 10 minutes 5.Dispense 1.5ul per well of working [ATP] = 20uM 6.Incubate at 37degC for 30 minutes 7.Dispense 3ul per well of Anti-ADP Cryptate / ADP-d2 mix (prepared as instructed by Cisbio) 8.Incubate at ambient for 30 minutes 9.Read using EnVision
Background: qHTS replaces the single test concentration by a dilution series.
For the molecule `CCCCOP(=O)(c1ccc(N(C)C)cc1)C(O)c1cc(OC)ccc1OC` (stereo not given), the “activity, negative = inhibition” value is 2.81% (inactive). Still for that read-out and setting: the same measure for `C=CCN1C(=O)c2ccc(C(=O)N3CCC(C(=O)OCC)CC3)cc2C1=O`: -0.43% (inactive); for `CCCNCc1cc(OCC)c(OCC(=O)Nc2ccccc2)cc1Br`: -4.4% (inactive).

As to `COc1cc(Br)c(-c2sc(Nc3ccccc3)n[n+]2-c2ccccc2)cc1OC`, the “activity, negative = inhibition” value was -8.15% (inactive).

`CC1CCCCC1NC(=O)CSc1nnc(-c2ccncc2)n1CCCN(C)C` (stereo not given): the “activity, negative = inhibition” value is -2.75% (inactive). Take `CCOC(=O)c1sc(NC(=O)CSc2nc3c(c(=O)n2-c2ccccc2)SCC3)c(C(=O)OCC)c1C`: the “activity, negative = inhibition” value is -1.33% (inactive). Take `CCOc1cc(/C=C(/C#N)c2ccc(Cl)cc2)cc(Cl)c1OCC(=O)O`: the “activity, negative = inhibition” value is 1.28% (inactive). For `Cn1c(=O)c([N+](=O)[O-])c(Oc2ccccc2)c2ccccc21`, the “activity, negative = inhibition” value is -2.22% (inactive). Take `C=CCC(NCCCO)c1cccc(OC)c1OC` (stereo not given): the “activity, negative = inhibition” value was -2.38% (inactive). Still for that read-out and setting: the same measure for `CC(C)c1ccc(N2CCN(C(=O)c3ccccc3NC(=O)/C=C(\C(=O)O)c3ccccc3)CC2)cc1`: 1.56% (inactive); for `Cc1ccc2nc(-c3ccccn3)cc(C(=O)Nc3ccc4c(c3)OCO4)c2c1`: -7.87% (inactive); for `CC(=O)Nc1cccc(C(=O)OCN2C(=O)c3ccccc3C2=O)c1`: 1.86% (inactive).

With `O=C(CCC(=O)Nc1ccccc1)N/N=C/c1ccccc1F`, the “activity, negative = inhibition” value was 0.276% (inactive).

On to `O=C(COC(=O)Cn1[nH]c(=O)c2ccccc2c1=O)Nc1ncc(Cl)cc1Cl`, for which the “activity, negative = inhibition” value is 0.0983% (inactive). On to `O=C(CCc1ccccc1)Nc1ccnn1C1CCN(Cc2ccc(OCCO)cc2)CC1`, for which the “activity, negative = inhibition” value is 1.27% (inactive).

On to `CCOc1ccc(NC(=O)CCCCCN2C(=O)[C@@H]3Cc4ccccc4CN3C2=O)cc1`, for which the “activity, negative = inhibition” value is 1.25% (inactive). On the same count and under the same terms, to `CN(C)CCN=c1cc(-c2ccccc2)oc2ccc(Cl)cc12` belongs -2.28% (inactive); to `Cn1c(=O)n(C)c2cc(CNc3ccc(N4CCOCC4)c(C(=O)O)c3)ccc21`, -1.23% (inactive).

`CC(=O)Nc1cccc2c1[n+]([O-])c(C)c(C)[n+]2[O-]`: the “activity, negative = inhibition” value is 0.959% (inactive).

`O=C(CCC(=O)c1ccccc1)NCc1cccc(C(F)(F)F)c1`: the “activity, negative = inhibition” value is -0.0071% (inactive). Still for that read-out and setting: to `CCc1ccc(Nc2nnc(SCC(=O)c3ccc4c(c3)NC(=O)CO4)s2)cc1` belongs -6.83% (inactive). For the molecule `COc1ccc([C@H]2CC(=O)C=C(/C=C/c3ccc(Cl)cc3)C2)cc1`, the “activity, negative = inhibition” value was -0.334% (inactive). The same measure, in the same setting: the same measure for `CC(=O)c1ccc(NC(=O)CCNS(=O)(=O)c2cc(Br)cnc2N)cc1`: -0.226% (inactive). For the molecule `Cc1ccc(-c2nc(-c3cccnc3)sc2CC(=O)Nc2ccc(C)c(Cl)c2)cc1`, the Potency was 28.2 µM (active). `O=C(CN1CCCSc2ccccc21)N1CCN(S(=O)(=O)c2ccccc2)CC1`: the “activity, negative = inhibition” value was -5.83% (inactive). For the molecule `CC(C)(C)c1ccc(S(=O)(=O)N2CCN(C(=O)c3ccc4c(c3)C(=O)N(Cc3ccncc3)C4=O)CC2)cc1`, the “activity, negative = inhibition” value was -0.64% (inactive). For the molecule `Cn1c2c(c(=O)n(C)c1=O)C(c1cccc(F)c1)C(C#N)=C(N)O2` (stereo not given), the “activity, negative = inhibition” value is -1.49% (inactive).

Regarding `CC(C)c1nc2oc3c(N4CCN(C)CC4)ncnc3c2c2c1CCC2`, the “activity, negative = inhibition” value was -8.03% (inactive). Consider `CN(C)CCCNc1c2c(c(C#N)c3nc4ccccc4n13)CCC2`, for which the “activity, negative = inhibition” value is -0.924% (inactive).

As for `O=C(O)C1CCN(C(=O)c2cc(F)cc3c2OCOC3)CC1`, the “activity, negative = inhibition” value is 2.42% (inactive). Consider `Cc1cc(S(=O)(=O)NCc2ccccn2)c(Cl)cc1Cl`, for which the “activity, negative = inhibition” value was -1.27% (inactive). Take `Cc1ccc2[nH]c(=O)c(CN(C)S(=O)(=O)c3cccc4nonc34)cc2c1`: the “activity, negative = inhibition” value was -2.84% (inactive). Still for that read-out and setting: the same measure for `Cc1ccc(C)c(NC(=O)C(c2ccccc2)N2CCN(CC(=O)NC3CC3)CC2)c1` (stereo not given): -0.786% (inactive); for `CC(C)CN(C(=O)c1ccc2c(c1)OCO2)C1CCS(=O)(=O)C1` (stereo not given): 0.881% (inactive). `Nc1ccc(Nc2cc(O)c3ncccc3c2)cc1`: the “activity, negative = inhibition” value was -3.06% (inactive). As to `Cc1ccccc1NC(=O)CCNS(=O)(=O)c1ccc2[nH]c(=O)oc2c1`, the “activity, negative = inhibition” value is -1.52% (inactive). Regarding `NC(=O)CN1CCCC1c1ccc2c(c1)OCCO2` (stereo not given), the “activity, negative = inhibition” value is 0.0789% (inactive). Take `CSc1nc2ccccc2cc1/C=C(\C#N)c1ccc(Cl)cc1Cl`: the “activity, negative = inhibition” value is 2.17% (inactive).

Turning to `CC(C)OC(=O)C(C#N)c1nc2ccccc2nc1N1CCN(Cc2ccc3c(c2)OCO3)CC1` (stereo not given), the “activity, negative = inhibition” value was -0.332% (inactive). With `Cc1cccc(C(=O)Nc2ccc(Oc3cnccn3)cc2)c1`, the “activity, negative = inhibition” value was -0.493% (inactive). As for `NC(=O)C1CCN(c2nc(-c3cccc(F)c3)cs2)CC1`, the “activity, negative = inhibition” value is 0.604% (inactive). Turning to `Cc1ccc(-n2nc3c(=O)n(C(C)C(=O)NCc4ccc5c(c4)OCO5)nc(C)c3c2C)cc1` (stereo not given), the “activity, negative = inhibition” value is -0.0835% (inactive).

Consider `COc1cccc(-n2c(N)cc(=O)nc2SCC(=O)Nc2cc(C)on2)c1`, for which the “activity, negative = inhibition” value is 0.0443% (inactive). With `COC(=O)c1ccc(Nc2ncnc3sccc23)cc1`, the “activity, negative = inhibition” value is -13.1% (inactive). For the molecule `CN(C(=O)CSc1nnc(C2CC2)n1C)C1CCCc2ccccc21` (stereo not given), the “activity, negative = inhibition” value is 1.32% (inactive). For `CCOC(=O)C1=C(CC)OC(N)=C(C#N)C1c1ccc(F)cc1F` (stereo not given), the “activity, negative = inhibition” value is -1.36% (inactive). Regarding `CCC1SC(CC)C(=O)N(CC(=O)NC2CCCCC2)C1=O` (stereo not given), the “activity, negative = inhibition” value was 0.875% (inactive).

Regarding `CC(NC(=O)COC(=O)c1ccc(Cl)cc1O)c1ccc(F)cc1` (stereo not given), the “activity, negative = inhibition” value is -3.48% (inactive). With `Nc1ccccc1C(=O)NC1CCCCNC1=O` (stereo not given), the “activity, negative = inhibition” value is 1.08% (inactive). As to `NC(=O)c1cc(-c2cccnc2)nc2ccc(Br)cc12`, the “activity, negative = inhibition” value is -1.29% (inactive).
